Test results as given in PubChem BioAssay (NCI).
The panel holds about 79,000 compounds, 15% with a hit somewhere; the sample as a whole holds those more often. A number with no mark means an inactive call. Activity calls are given as the source filed them. Cut-off read from the data, not from the text of the source: active = growth inhibition above about 70%; inactive = the rest.

Experiment: NCI Yeast Anticancer Drug Screen. Data for the sgs1 mgt1 strain (AID 161);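 note: 0% = growth of cultures given vehicle only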
Details: S. cerevisiae sgs1 mgt1 strain, at 50.0 µM, active compounds read high
How it was run: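 Mutant yeast exposed to compound; growth scored against vehicle-only wells.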

SMILES | growth inhibition
Nc1nc2c(ccc3ccccc32)s1 | 67.5%
O=C(O)CCCCC1CCCCC1.[Cu+2] | 36%
O=Cc1ccc(O)c2ccccc12 | 75.6% (active)
CC(=Nc1ccc(N(C)C)cc1)c1ccccc1 | 46%
C/C(Cl)=N\OC(=O)Nc1ccc(C)cc1 | 74.5% (active)
COC(=O)C1CCC(c2ccccc2)CC1C(=O)OC (stereo not given) | 33%
CCCCNC(=S)NC1C2CC3CC(C2)CC1C3 (stereo not given) | 97.9% (active)
CCN(CC)CCOC(=O)CCN1CC2CCC(CC2)C1 | -23.9%
CCOc1ccc(-c2nc3ccc(-c4nc5ccc(N6CCN(C)CC6)cc5[nH]4)cc3[nH]2)cc1 | 90.2% (active)
NC(CCC(=O)NC(CS(=O)(=O)O)C(=O)O)C(=O)O (stereo not given) | 79.7% (active)
CSc1cc(C(=O)O)nc(N)n1 | -21.6%
CCN(CC)CCCNc1c(O)cc(C)c2sc3ccccc3c(=O)c12 | 99% (active)
C=C1C(=O)OC2C1CC1OC2C(C)CCC/C(C)=C\CCC1(C)O (stereo not given) | 94.1% (active)
O=C1C=CC2=Nc3ccccc3CCC2=C1 | 87.7% (active)
CC(C)CC(CC(C)C)OP(=O)(O)OC(CC(C)C)CC(C)C | 77.2% (active)
O=C(O)c1ccccc1Cc1ccc2c(c1)Cc1ccccc1-2 | 63.5%
Nc1c(F)cccc1F | -5.95%
COc1cc(OC)c(SSCCCCS(=O)O)c(OC)c1 | 41.5%
S=C1Nc2cnc3ccccc3c2SC1c1ccccc1 (stereo not given) | 87.8% (active)
CC(C)CCCC(C)[C@H]1CCC(C2C[C@@H](O)[C@@H]3CC(O)[C@@H](O)C[C@]3(CO)C2=O)[C@]1(C)CCO (stereo not given in full) | 91.7% (active)

SMILES | growth inhibition
CN(C)CC(CN(C)C)C(=O)c1ccc(Oc2ccc(Cl)c(Cl)c2)cc1 | 96.7% (active)
CN1c2ccccc2C(C)(C)C12C=Cc1cc(O)ccc1O2 (stereo not given) | 61.9%
CC(C)Cc1ncc(CC(C)C)n(O)c1=O | 91% (active)
Nc1ccc(SSc2ccc(N)cc2)cc1 | 57.6%
N#CCC1CC(=O)c2[nH]c3ccccc3c2C1 (stereo not given) | 10%
O=C1c2ccccc2C(=O)c2sccc21 | 93.8% (active)
CC/C(=C(\CC)c1ccc(O)c(CN(C)C)c1)c1ccc(OC)cc1 | 99.6% (active)
O=S(=O)(O)N=Nc1ccc(O)cc1 | 93.2% (active)
O=C1CCSC(=S)N1c1ccc(N=Nc2ccccc2)cc1 | 97.2% (active)
CC(C)C(=O)NNc1ccccc1 | 87.2% (active)
O=C(CBr)c1ccc2cc(Br)c3ccccc3c2c1 | 68.5%
O=C1c2cc3c(cc2CC1Br)CCC3 (stereo not given) | 88.3% (active)
O=C1NC(=O)N(c2ccc(Cl)c(Cl)c2)C1=O | 41.5%
C[n+]1c(-c2cccc(OCCOCCOc3cccc(-c4c5cc(N)ccc5c5ccc(N)cc5[n+]4C)c3)c2)c2cc(N)ccc2c2ccc(N)cc21 | 81.3% (active)
N#CC(C#N)C(C#N)c1ccc(Cl)c(Cl)c1 (stereo not given) | 99.8% (active)
CCCCCCCCCCCCOC(=O)C[n+]1cccc(C(=O)Nc2ccc(Cl)cc2)c1 | 99% (active)
CCC(=O)c1ccc2ccc3ccccc3c2c1 | 65.2%
Cc1ccc(S(=O)(=O)NC(=O)CC2CCCCC2)cc1 | 79.1% (active)
c1ccc(N/N=C(/CC/C(=N\Nc2ccccc2)c2ccccc2)c2ccccc2)cc1 | 97.2% (active)
Cc1c(N)cc(I)cc1[N+](=O)[O-] | 12.8%

Experiment: NCI Yeast Anticancer Drug Screen. Data for the cln2 rad14 strain (AID 165);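 note: 0% = growth equal to vehicle treated cultures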
Details: S. cerevisiae cln2 rad14 strain, at 5.0 µM (retest, dose inferred, filed as 0.5), active compounds read high
How it was run: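 The screen exposed genetically defined yeast (cln2 rad14) to test compounds and scored growth inhibition relative to vehicle-treated controls.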

SMILES | growth inhibition
Nc1nc2c(ccc3ccccc32)s1 | 14%
O=C(O)CCCCC1CCCCC1.[Cu+2] | 8%
O=Cc1ccc(O)c2ccccc12 | 1%
CC(=Nc1ccc(N(C)C)cc1)c1ccccc1 | -26%
C/C(Cl)=N\OC(=O)Nc1ccc(C)cc1 | 4%
COC(=O)C1CCC(c2ccccc2)CC1C(=O)OC (stereo not given) | 5%
CCCCNC(=S)NC1C2CC3CC(C2)CC1C3 (stereo not given) | 0%
CCN(CC)CCOC(=O)CCN1CC2CCC(CC2)C1 | 23%
CCOc1ccc(-c2nc3ccc(-c4nc5ccc(N6CCN(C)CC6)cc5[nH]4)cc3[nH]2)cc1 | 31%
NC(CCC(=O)NC(CS(=O)(=O)O)C(=O)O)C(=O)O (stereo not given) | 3%
CSc1cc(C(=O)O)nc(N)n1 | 8%
CCN(CC)CCCNc1c(O)cc(C)c2sc3ccccc3c(=O)c12 | 12%
C=C1C(=O)OC2C1CC1OC2C(C)CCC/C(C)=C\CCC1(C)O (stereo not given) | -6%
O=C1C=CC2=Nc3ccccc3CCC2=C1 | -52%
CC(C)CC(CC(C)C)OP(=O)(O)OC(CC(C)C)CC(C)C | 13%
O=C(O)c1ccccc1Cc1ccc2c(c1)Cc1ccccc1-2 | -19%
Nc1c(F)cccc1F | 2%
COc1cc(OC)c(SSCCCCS(=O)O)c(OC)c1 | -13%
S=C1Nc2cnc3ccccc3c2SC1c1ccccc1 (stereo not given) | -9%
CC(C)CCCC(C)[C@H]1CCC(C2C[C@@H](O)[C@@H]3CC(O)[C@@H](O)C[C@]3(CO)C2=O)[C@]1(C)CCO (stereo not given in full) | 13%

SMILES | growth inhibition
CN(C)CC(CN(C)C)C(=O)c1ccc(Oc2ccc(Cl)c(Cl)c2)cc1 | 4%
CN1c2ccccc2C(C)(C)C12C=Cc1cc(O)ccc1O2 (stereo not given) | 14%
CC(C)Cc1ncc(CC(C)C)n(O)c1=O | -6%
Nc1ccc(SSc2ccc(N)cc2)cc1 | -7%
N#CCC1CC(=O)c2[nH]c3ccccc3c2C1 (stereo not given) | -54%
O=C1c2ccccc2C(=O)c2sccc21 | -56%
CC/C(=C(\CC)c1ccc(O)c(CN(C)C)c1)c1ccc(OC)cc1 | 0%
O=S(=O)(O)N=Nc1ccc(O)cc1 | -8%
O=C1CCSC(=S)N1c1ccc(N=Nc2ccccc2)cc1 | 11%
CC(C)C(=O)NNc1ccccc1 | 15%
O=C(CBr)c1ccc2cc(Br)c3ccccc3c2c1 | 16%
O=C1c2cc3c(cc2CC1Br)CCC3 (stereo not given) | 98% (active)
O=C1NC(=O)N(c2ccc(Cl)c(Cl)c2)C1=O | -4%
C[n+]1c(-c2cccc(OCCOCCOc3cccc(-c4c5cc(N)ccc5c5ccc(N)cc5[n+]4C)c3)c2)c2cc(N)ccc2c2ccc(N)cc21 | 10%
N#CC(C#N)C(C#N)c1ccc(Cl)c(Cl)c1 (stereo not given) | 25%
CCCCCCCCCCCCOC(=O)C[n+]1cccc(C(=O)Nc2ccc(Cl)cc2)c1 | 53%
CCC(=O)c1ccc2ccc3ccccc3c2c1 | 4%
Cc1ccc(S(=O)(=O)NC(=O)CC2CCCCC2)cc1 | -4%
c1ccc(N/N=C(/CC/C(=N\Nc2ccccc2)c2ccccc2)c2ccccc2)cc1 | -13%
Cc1c(N)cc(I)cc1[N+](=O)[O-] | 6%
